Values without a mark were called inactive. Inconclusive results are not listed. The source made the active and inactive calls. Unless noted, calls follow the shape of the dose curve; as a rule, active = well fitted curve in the direction sought with a large enough effect; inconclusive = small, poorly fitted or top-dose-only effect, or another doubt; inactive = no such curve, though single readings can be large; an effect the other way counts as inactive or inconclusive.
Assay: qHTS for inhibitors of Rabies Virus screened against the NCATS CANVASS Library (AID 1347402; calls by dose curve; also: 0% is about no effect)
Settings: Rabies virus infection cell assay; series mostly up to 45.9 µM; activity change, negative = inhibition: at the top concentration

Structure (SMILES) | activity change, negative = inhibition
C[C@@H]1O[C@@H](OC[C@H]2O[C@@H](Oc3c(-c4ccc(O)c(O)c4)oc4cc(O)cc(O)c4c3=O)[C@H](O)[C@@H](O)[C@@H]2O)[C@H](O)[C@H](O)[C@H]1O | 1.59% [at 15.3 µM]
COc1ccc2[nH]cc(CCNC(C)=O)c2c1 | -18.4%
COC(=O)[C@@H]1[C@H]2C[C@H]3c4[nH]c5ccccc5c4CCN3C[C@@H]2CC[C@@H]1O | -1.31%
CN1CCC[C@@H]1c1cccnc1 | -2.88%
O=C(O)c1cc(O)c(O)c(O)c1 | -20.3%

Assay: qHTS to identify inhibitors of the type 1 interferon - major histocompatibility complex class I in skeletal muscle: primary screen against the NCATS LOPAC collection (AID 1347405);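 also: lytic HiBiT luminescence reporting HLA-B protein level; % is scaled to controls: 0 for no effect and ±100 for the full control effect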
Settings: iHSKM muscle cells, IFN-b-induced MHC-I HiBiT luminescence, 24 h; series mostly up to 45.9 µM; activity change, negative = inhibition: at the top concentration
Method in brief: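 After 24 h at 37 C with compounds (7-point, 1:4.3 dilutions, 46 uM top final) plus 4 ng/ml IFN-beta, luminescence from lytic HiBiT detection was measured. HLA-B*08:01 in C25cl48 myoblasts carried an endogenous C-terminal HiBiT tag; medium lacked dexamethasone.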

Structure (SMILES) | activity change, negative = inhibition [%] | outcome
COc1ccc2c(c1OC)C(=O)O[C@H]2[C@@H]1c2cc3c(cc2CCN1C)OCO3 | -3.81 | 
O=C(CCCN1CCC2(CC1)C(=O)NCN2c1ccccc1)c1ccc(F)cc1 | -27.8 | 
CN1C(=O)CCS(=O)(=O)C1c1ccc(Cl)cc1 (stereo not given) | 9.43 | 
CC(C)c1cccc(C(C)C)c1O | -9.84 | 
CCC1(c2ccc(N)cc2)CCC(=O)NC1=O (stereo not given) | 3.26 | 
O=c1[nH]oc2c1CCNC2 | 2.83 | 
NCCc1ccc(O)cc1 | 2.16 | 
Cc1ncsc1CCCl | -2.22 | 
C=C(C)[C@H]1CN[C@H](C(=O)O)[C@H]1CC(=O)O | -2.08 | 
CC(NC(C)(C)C)C(=O)c1cccc(Cl)c1 (stereo not given) | -4.41 | 
CC(C)(C)NCC(O)c1ccccc1Cl (stereo not given) | -5.25 | 
CCCCCN(C)CCC(O)(P(=O)(O)O)P(=O)(O)O | 1.45 | 
O=P1(N(CCCl)CCCl)NCCCO1 (stereo not given) | 1.37 | 
CC(C)N(CCC(C(N)=O)(c1ccccc1)c1ccccn1)C(C)C (stereo not given) |  | inactive

Assay: qHTS to identify inhibitors of the type 1 interferon - major histocompatibility complex class I in skeletal muscle: primary screen against the NCATS Pharmaceutical Collection (AID 1347407);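 also: luminescence of HiBiT knocked into endogenous HLA-B as interferon-induced MHC class I level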; also: potency is read from the fitted curve at half-maximal effect; as to activity change, negative = inhibition: % is scaled to controls: 0 for no effect and ±100 for the full control effect
Settings: human skeletal muscle cells, IFN-b-induced MHC-I HiBiT luminescence, 24 h; series mostly up to 45.9 µM; activity change, negative = inhibition: at the top concentration
Method in brief: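 HLA-B HiBiT myoblasts, dexamethasone-free growth medium + 4 ng/ml IFN-b; compounds pinned 1 h after seeding, […] from 46 uM; 24 h, 37 C, 5% CO2; lytic HiBiT detection, 10 min RT, luminescence.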

Structure (SMILES) | activity change, negative = inhibition | Potency
NC1=NC(=O)C(c2ccccc2)O1 (stereo not given) | 6.55% | 
CN(C)CCc1c[nH]c2cccc(OP(=O)(O)O)c12 | 8.37% [at 92.2 µM] | 
COc1ccc2c(c1OC)C(=O)O[C@H]2[C@@H]1c2cc3c(cc2CCN1C)OCO3 | 8.1% | 
O=C(CCCN1CCC2(CC1)C(=O)NCN2c1ccccc1)c1ccc(F)cc1 | -1.05% | 
C[C@]12Cc3cn[nH]c3C[C@@H]1CC[C@@H]1[C@@H]2CC[C@@]2(C)[C@H]1CC[C@]2(C)O | 2.42% | 
CCOC(=O)CC(SP(=S)(OC)OC)C(=O)OCC (stereo not given) |  | inactive
O=C(N/N=C/c1ccc([N+](=O)[O-])o1)c1cc([N+](=O)[O-])cc([N+](=O)[O-])c1O | -6.62% | 
CN1C(=O)CCS(=O)(=O)C1c1ccc(Cl)cc1 (stereo not given) | 12.8% | 
O=C1OC(c2ccc(O)c(S(=O)(=O)O)c2)(c2ccc(O)c(S(=O)(=O)O)c2)c2c(Br)c(Br)c(Br)c(Br)c21 | -2.85% | 
CN1C(=O)COc2c(C(=O)NC3CN4CCC3CC4)cc(Cl)cc21 (stereo not given) | 0.0854% | 
CC(C)c1cccc(C(C)C)c1O | 1.83% | 
CCC1(c2ccc(N)cc2)CCC(=O)NC1=O (stereo not given) | -0.831% | 
O=c1[nH]oc2c1CCNC2 | -2.15% | 
NCCc1ccc(O)cc1 | -0.864% | 
COc1cccc2c1C(=O)c1c(O)c3c(c(O)c1C2=O)C[C@@](O)(C(=O)CO)CC3OC1CC(N2CCOC(OC)C2)C(O)C(C)O1 (stereo not given in full) |  | 2970 nM (active)
O=C1c2ccccc2C(=O)C1C(=O)C(c1ccccc1)c1ccccc1 | -23.8% | 
Cc1ncsc1CCCl | -2.53% | 
C=C(C)[C@H]1CN[C@H](C(=O)O)[C@H]1CC(=O)O | 11.6% | 
CC(NC(C)(C)C)C(=O)c1cccc(Cl)c1 (stereo not given) | -17.8% | 
CC(C)(C)NCC(O)c1ccccc1Cl (stereo not given) | 0.995% | 
O=C(O)CCCc1ccc(N(CCCl)CCCl)cc1 | 3.34% | 
COP(=S)(OC)SCN1C(=O)c2ccccc2C1=O | -3.97% | 
O=P1(N(CCCl)CCCl)NCCCO1 (stereo not given) | 34.2% | 
CC(C)N(CCC(C(N)=O)(c1ccccc1)c1ccccn1)C(C)C (stereo not given) | 4.51% | 

Assay: qHTS for inhibitors of adenylyl cyclases using a fission yeast platform: a pilot screen against the NCATS LOPAC library (AID 1347410);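 also: plate controls were DMSO vehicle for no effect and DPI positive control for full effect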
Settings: S. pombe CHP2027, fbp1-GFP fluorescence, 18 h; series mostly up to 57.5 µM; activity, positive = inhibition (GFP gain): at the top concentration
Method in brief: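 Read-out: fbp1-GFP fluorescence by laser scanning cytometry (488 nm laser), a gain of signal when AC/cAMP-PKA signalling is inhibited. Strain CHP2027 expressing AC9, GNAS and PDE4D2; compounds at up to 57 µM; 18 h, 30C.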

Structure (SMILES) | activity, positive = inhibition (GFP gain) [%] | outcome
COc1ccc2c(c1OC)C(=O)O[C@H]2[C@@H]1c2cc3c(cc2CCN1C)OCO3 | -0.438 | 
O=C(CCCN1CCC2(CC1)C(=O)NCN2c1ccccc1)c1ccc(F)cc1 | -0.438 | 
CN1C(=O)CCS(=O)(=O)C1c1ccc(Cl)cc1 (stereo not given) | -0.438 | 
CC(C)c1cccc(C(C)C)c1O | 0.0023 | 
CCC1(c2ccc(N)cc2)CCC(=O)NC1=O (stereo not given) | -0.438 | 
NCCc1ccc(O)cc1 | 0.471 | 
Cc1ncsc1CCCl | -0.438 | 
C=C(C)[C@H]1CN[C@H](C(=O)O)[C@H]1CC(=O)O | -0.438 | 
CC(NC(C)(C)C)C(=O)c1cccc(Cl)c1 (stereo not given) | 0.0951 | 
CC(C)(C)NCC(O)c1ccccc1Cl (stereo not given) | -0.438 | 
CCCCCN(C)CCC(O)(P(=O)(O)O)P(=O)(O)O | 0.193 | 
O=P1(N(CCCl)CCCl)NCCCO1 (stereo not given) | -0.438 | 
CC(C)N(CCC(C(N)=O)(c1ccccc1)c1ccccn1)C(C)C (stereo not given) |  | inactive

Assay: qHTS to identify inhibitors of the type 1 interferon - major histocompatibility complex class I in skeletal muscle: primary screen against the NCATS Mechanism Interrogation Plate v5.0 (MIPE) Libary (AID 1347411); also: nearly all actives have a fitted effect of over 65% in size; also: potency is read from the fitted curve at half-maximal effect;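 as to activity change, negative = inhibition: plate controls were vehicle for no effect and reference inhibitor for full effect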
Settings: iHSKM cells + IFN-b, HiBiT-tagged MHC-I luminescence, 24 h; series mostly up to 45.8 µM; activity change, negative = inhibition: at the top concentration
Method in brief: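 Luminescence from CRISPR HiBit-tagged endogenous HLA-B in human myoblasts reported MHC class I level after 24 h of IFN-beta (4 ng/ml) plus compound. Compounds ran as 11-point 1:3 series, top 46 uM final.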

Structure (SMILES) | activity change, negative = inhibition [%] | Potency
C[C@]12Cc3cn[nH]c3C[C@@H]1CC[C@@H]1[C@@H]2CC[C@@]2(C)[C@H]1CC[C@]2(C)O | -17.1 | 
CN1C(=O)CCS(=O)(=O)C1c1ccc(Cl)cc1 (stereo not given) | 1.7 | 
CN1C(=O)COc2c(C(=O)NC3CN4CCC3CC4)cc(Cl)cc21 (stereo not given) | 7.72 | 
CC(C)c1cccc(C(C)C)c1O | 5.29 | 
CCC1(c2ccc(N)cc2)CCC(=O)NC1=O (stereo not given) | -9.22 | 
COc1cccc2c1C(=O)c1c(O)c3c(c(O)c1C2=O)C[C@@](O)(C(=O)CO)CC3OC1CC(N2CCOC(OC)C2)C(O)C(C)O1 (stereo not given in full) |  | 93 nM (active)
CC(NC(C)(C)C)C(=O)c1cccc(Cl)c1 (stereo not given) | 17.2 | 
O=C(O)CCCc1ccc(N(CCCl)CCCl)cc1 | 6.46 | 
O=P1(N(CCCl)CCCl)NCCCO1 (stereo not given) | 10.3 | 
